± gives the standard deviation of the averaged measurements. In all, about 33,000 sequences were measured (“E-score (dimensionless, -0.5 to 0.5)”: median about -0.049, highest 2% from about 0.37 on). What follows is part of a selection rich in the highest values, with near analogues and random picks from the rest.
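Note: 200 nM protein in PBS on universal arrays averaged over duplicate arrays.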

For this experiment, the system named is T1, PmTbr T-box DNA-binding domain (GST fusion).
T1 sequence: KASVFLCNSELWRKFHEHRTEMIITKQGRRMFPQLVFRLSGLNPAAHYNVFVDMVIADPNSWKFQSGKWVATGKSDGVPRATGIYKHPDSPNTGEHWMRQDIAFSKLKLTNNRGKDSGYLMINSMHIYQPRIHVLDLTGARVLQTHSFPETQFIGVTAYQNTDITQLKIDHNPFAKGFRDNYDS
As to the kind of experiment: PBM E-score of 8-mer (E-score (dimensionless, -0.5 to 0.5)); Tbr is Tbrain of the sea star Patiria miniata (Pm) or the sea urchin Strongylocentrotus purpuratus (Sp); higher = stronger binding preference. The settings on record: the construct has about 5 more residues each side. The method, then:
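Universal protein-binding microarray (Agilent AMADID 016060, 60-bp probes with a 35-bp variable region) incubated with 200 nM GST-fused Patiria miniata Tbr T-box DNA-binding domain (residues 272-466) in PBS pH 7.5. Scored for every ungapped 8-mer (given with its reverse complement) by the Universal PBM Analysis Suite as E-score (modified Wilcoxon-Mann-Whitney enrichment, range -0.5 to 0.5; >0.45 counts as bound) and Z-score of median probe intensity. Two replicate arrays (datasets 1 and 2).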
With GCAACAAC, the “PBM E-score of 8-mer” value stood at 0.0808 ± 0.019. The same measure for CGCTTTGC: -0.129 ± 0.036; for CCCAGGGG: -0.162 ± 0.093.

For CTGACAGC, the “PBM E-score of 8-mer” value amounted to 0.289 ± 0.011. ATCACCAC: the “PBM E-score of 8-mer” value stood at 0.15 ± 0.0054. In the case of GCACTTAC, the “PBM E-score of 8-mer” value came out at 0.178 ± 0.015.

Take CAACCGAG: the “PBM E-score of 8-mer” value is 0.0284 ± 0.0078. Consider CGACTCAG, for which the “PBM E-score of 8-mer” value came out at -0.0525 ± 0.0052. Next, AGCGAAAA: 0.0819 ± 0.093; ACGTGCCA: 0.367 ± 0.031. Next, CTTGACAA: 0.328 ± 0.0034; CACACGTC: 0.4359 ± 0.0027; CGTGTTAA: 0.409 ± 0.029. Consider ACACTTAT, for which the “PBM E-score of 8-mer” value amounted to 0.387 ± 0.0076. The same measure for CAATGGAA: -0.144 ± 0.028.

For GAAGTGCC, the “PBM E-score of 8-mer” value was determined as 0.263 ± 0.019. The same measure for AGGAGGTG: 0.428 ± 0.0078; for ATGTCACA: 0.375 ± 0.013. For CTTGTCAC, the “PBM E-score of 8-mer” value came to 0.405 ± 0.015. On to AATCGCTG, for which the “PBM E-score of 8-mer” value is -0.0604 ± 0.024. ACGGTGCT: the “PBM E-score of 8-mer” value was 0.164 ± 0.072.

As to GGTGCGAA, the “PBM E-score of 8-mer” value is 0.48957 ± 0.00016. The same measure for AAAATCGT: 0.158 ± 0.078. With CTTGCACA, the “PBM E-score of 8-mer” value is 0.148 ± 0.026. Turning to CTTGCGAA, the “PBM E-score of 8-mer” value is 0.328 ± 0.029. Next, CACCTGGG: 0.361 ± 0.029; CGCGTTGC: 0.211 ± 0.017. The same measure for GCCTCACC: 0.0769 ± 0.049. AGAACACT: the “PBM E-score of 8-mer” value is 0.133 ± 0.04. Next, CTGTTCAC: 0.263 ± 0.012; GGAGATTA: -0.0891 ± 0.063; AACCTGTC: 0.30927 ± 0.00016.

Consider AATCTTCA, for which the “PBM E-score of 8-mer” value is -0.068 ± 0.038. Next, CTGCCAAC: 0.0539 ± 0.0096. For the sequence ACAACACT, the “PBM E-score of 8-mer” value is 0.37 ± 0.016. Regarding GACACCAC, the “PBM E-score of 8-mer” value was determined as 0.393 ± 0.016. Turning to GCACAGGA, the “PBM E-score of 8-mer” value was -0.162 ± 0.05.

For CAATCGCC, the “PBM E-score of 8-mer” value came to -0.0698 ± 0.068. In the case of TAGGGTAA, the “PBM E-score of 8-mer” value came out at -0.0929 ± 0.022.

On to AAAGGTGA, for which the “PBM E-score of 8-mer” value stood at 0.398 ± 0.025. The same measure for CCCACATA: -0.214 ± 0.08; for AAGCGCGC: 0.106 ± 0.015.

ATTAACAC: the “PBM E-score of 8-mer” value is 0.449 ± 0.0075.

With CGTGTGAA, the “PBM E-score of 8-mer” value was determined as 0.4524 ± 0.0013. The same measure for GAAGTGAA: 0.219 ± 0.011.

Turning to CCTGTCAC, the “PBM E-score of 8-mer” value came to 0.3665 ± 0.0036.

With AGGGTATG, the “PBM E-score of 8-mer” value stood at -0.218 ± 0.032. The same measure for CGGTGACG: 0.179 ± 0.047; for GGAAGCAC: -0.23 ± 0.015. Next, ACCACGTG: 0.169 ± 0.053; CACCTACG: 0.412 ± 0.0089; GTGATAAC: 0.406 ± 0.02. Next, AGGCGACA: 0.3974 ± 0.0038.

With GGACACAC, the “PBM E-score of 8-mer” value is 0.101 ± 0.0014.

For CGTGTCCA, the “PBM E-score of 8-mer” value was found to be 0.00534 ± 0.099. Next, CACGTGTA: 0.2502 ± 0.00031. In the case of CAGCATAC, the “PBM E-score of 8-mer” value was found to be -0.00656 ± 0.045. Regarding GAGTGCGC, the “PBM E-score of 8-mer” value was -0.0278 ± 0.044. Next, ATCGTCAA: 0.0469 ± 0.0067. The same measure for AGAAGTCC: 0.0869 ± 0.022; for ATACTTCC: 0.0697 ± 0.018; for ATGAGCAG: -0.0322 ± 0.034. With GACTTCTC, the “PBM E-score of 8-mer” value was 0.148 ± 0.065.

As for CAACTGAG, the “PBM E-score of 8-mer” value was 0.0533 ± 0.042.

Turning to AGAGCAAA, the “PBM E-score of 8-mer” value is -0.099 ± 0.029. ACGTGCTA: the “PBM E-score of 8-mer” value was 0.417 ± 0.019. The same measure for GTGCCAAC: 0.403 ± 0.0056. For AGGCGAAA, the “PBM E-score of 8-mer” value stood at -0.0128 ± 0.028. The same measure for CCCAGAAC: -0.157 ± 0.065. Next, CTCGATCA: 0.0196 ± 0.0013. Take CCCCAGAG: the “PBM E-score of 8-mer” value was -0.096 ± 0.018.

Turning to TCAAATCA, the “PBM E-score of 8-mer” value is -0.159 ± 0.042. For the sequence AAATGTGG, the “PBM E-score of 8-mer” value is 0.0797 ± 0.052.

As for ACTCACCA, the “PBM E-score of 8-mer” value is -0.0425 ± 0.12.

As for CATTGGGG, the “PBM E-score of 8-mer” value was determined as -0.0156 ± 0.035. Consider CCGGAGAA, for which the “PBM E-score of 8-mer” value is -0.00469 ± 0.1. Turning to AATTGGTC, the “PBM E-score of 8-mer” value turned out to be -0.139 ± 0.051. TAGTGTAA: the “PBM E-score of 8-mer” value was determined as 0.185 ± 0.072. The same measure for AACCTGGC: 0.195 ± 0.038. Next, ACCAACTA: -0.0247 ± 0.12; ATCACAGG: 0.195 ± 0.099. Next, ACTGTGAC: 0.239 ± 0.026.

Consider CTTCTATA, for which the “PBM E-score of 8-mer” value is -0.287 ± 0.067. The same measure for AACCTGCG: 0.0979 ± 0.006. The same measure for ACTACGTA: -0.156 ± 0.012; for TACCATAA: -0.0564 ± 0.0014.
